Laboratory results published in the antibiotic and cytotoxicity screens of Wong et al. (2023).
Screen size: about 39,000 compounds; about 3,300 (8.5%) were called active. Shown is part of a subset that was picked to be rich in actives.

test system: HepG2; test: cytotoxicity call (relative viability < 0.9); conditions: 10 µM

Structure (SMILES) | cytotoxicity call
Cc1ccc(S(=O)(=O)N(C)C[C@H]2Oc3ccc(NC(=O)Nc4ccc(C(F)(F)F)cc4)cc3C(=O)N([C@@H](C)CO)C[C@H]2C)cc1 | active
C[C@H](CO)N1C[C@H](C)[C@H](CN(C)Cc2ccc(Oc3ccccc3)cc2)Oc2ccc(NC(=O)Nc3ccc(C(F)(F)F)cc3)cc2CC1=O | active
COc1ccc(S(=O)(=O)Nc2ccc3c(c2)CC(=O)N([C@@H](C)CO)C[C@H](C)[C@H](CN(C)Cc2ccc(Oc4ccccc4)cc2)O3)cc1 | inactive
C=CCSC1=N[C@@]2(COCc3ccc(OC)cc3)Oc3ccccc3[C@H]([C@H]2CO[Si](C)(C)C(C)(C)C)N1C(=O)c1ccccc1 | inactive
CC(C)(C)NC(=O)N1CCC(CN)CC1 | inactive
O=C(C[C@H]1C=C[C@@H](NS(=O)(=O)c2ccccc2F)[C@H](CO)O1)NCCCN1CCOCC1 | inactive
C[C@@H]1CN([C@H](C)CO)C(=O)c2cc(-c3ccc(F)cc3)cnc2O[C@@H]1CN(C)C(=O)Cc1ccccn1 | inactive
C[C@H]1CN([C@@H](C)CO)C(=O)c2cc(NC(=O)Nc3ccc(F)cc3)ccc2O[C@H]1CN(C)C(=O)Nc1cccc2ccccc12 | inactive
C[C@H]1CCCCO[C@@H](CN(C)C(=O)Nc2ccc(C(F)(F)F)cc2)[C@@H](C)CN([C@@H](C)CO)C(=O)c2cc(NS(=O)(=O)c3cccs3)ccc2O1 | inactive
CCO[C@@H]1OC(C(=O)N2CCN(Cc3ccccc3)CC2)=C[C@H](c2ccc(Br)cc2)[C@H]1CCCOC(=O)NCCCCCC(=O)NO | inactive
C[C@@H]1CCCCO[C@@H](CN(C)C(=O)Nc2cccc3ccccc23)[C@@H](C)CN([C@@H](C)CO)C(=O)c2cc(NC(=O)C3CCCCC3)ccc2O1 | inactive
Cc1cc(C(=O)Nc2cccc3c2O[C@@H](CN(C)Cc2ccc(Oc4ccccc4)cc2)[C@H](C)CN([C@@H](C)CO)C3=O)n(C)n1 | inactive
CS(=O)(=O)O.CSc1ccc2c(c1)C(N1CCN(C)CC1)Cc1ccccc1S2 (stereo unspecified) | active
COCCNC(=O)C[C@@H]1CC[C@H]2[C@@H](COC[C@H](O)CN2S(=O)(=O)c2ccccc2F)O1 | inactive
C[C@H](CO)N1C[C@H](C)[C@H](CN(C)Cc2ccc3c(c2)OCO3)OCCCC[C@H](C)Oc2ccc(NC(=O)Nc3ccc4c(c3)OCO4)cc2C1=O | active
Cc1noc(C)c1NC(=O)N(C)C[C@@H]1Oc2c(NC(=O)Nc3ccc(C(F)(F)F)cc3)cccc2C(=O)N([C@@H](C)CO)C[C@H]1C | inactive
C[C@H](CO)N1C[C@H](C)[C@@H](CN(C)C(=O)Nc2cccc3ccccc23)OCCCC[C@H](C)Oc2ccc(NC(=O)Cc3ccccc3)cc2C1=O | inactive
C[C@H](CO)N1C[C@H](C)[C@H](CN(C)S(=O)(=O)c2ccc(Cl)cc2)Oc2ccc(N(C)C)cc2CC1=O | active
CC(C)CC#Cc1ccc2c(c1)O[C@@H](CN(C)C(=O)Cc1ccncc1)[C@@H](C)CN([C@H](C)CO)S2(=O)=O | inactive
CCS(=O)(=O)Nc1ccc2c(c1)C(=O)N(C)[C@@H]1CC[C@H](CC(=O)NCc3ccccc3F)O[C@@H]1CO2 | inactive
Cc1ccc(S(=O)(=O)Nc2ccc3c(c2)C(=O)N([C@@H](C)CO)C[C@@H](C)[C@@H](CN(C)S(C)(=O)=O)O3)cc1 | inactive
CCCNC(=O)[C@@]1(c2ccc([N+](=O)[O-])cc2)CC(=O)N(CC23CC4CC(CC(C4)C2)C3)[C@@H]1c1ccc(CO)cc1I | inactive
C[C@H]1CN([C@@H](C)CO)C(=O)CCCn2nncc2CO[C@H]1CN(C)C(=O)Nc1ccccc1C(F)(F)F | active

Structure (SMILES) | cytotoxicity call
CCOc1ccc(Nc2c3ccccc3nc3ccccc23)cc1 | active
C[C@@H]1CN([C@@H](C)CO)C(=O)c2cc(C#CC3(O)CCCC3)cnc2O[C@H]1CN(C)S(=O)(=O)c1ccc(F)cc1 | inactive
C[C@@H]1CN([C@H](C)CO)C(=O)c2cc(NS(=O)(=O)c3cn(C)cn3)ccc2O[C@H]1CN(C)S(=O)(=O)c1cccs1 | inactive
NC(=O)c1ccc([N+](=O)[O-])cc1Cl | inactive
O=C1O[C@@H](c2ccccc2)[C@@H](c2ccccc2)N2[C@@H](c3ccc(OCCO)cc3)[C@]3(C(=O)Nc4ccc(C#CC5=CCCCC5)cc43)[C@@H](C(=O)NC[C@H](O)c3ccccc3)[C@H]12 | active
COc1ccc(NC(=O)N(C)C[C@H]2OCCCC[C@H](C)Oc3ccc(NC(=O)Nc4ccccc4)cc3C(=O)N([C@@H](C)CO)C[C@@H]2C)cc1 | inactive
O=C(C[C@H]1CC[C@H]2[C@@H](COC[C@@H](O)CN2C(=O)Nc2cccc(Cl)c2)O1)NCc1ccccc1F | inactive
Cc1nc(CO)co1 | inactive
CC(C)C(=O)NS(=O)(=O)c1ccc(N)cc1 | inactive
C[C@H](CO)N1C[C@H](C)[C@@H](CN(C)S(=O)(=O)c2ccc(Cl)cc2)Oc2ccc(NC(=O)C3CC3)cc2CC1=O | inactive
C[C@@H]1CN([C@@H](C)CO)C(=O)Cc2cc(NC(=O)Nc3ccc(C(F)(F)F)cc3)ccc2O[C@H]1CN(C)Cc1ccc2c(c1)OCO2 | active
C[C@@H]1CN([C@H](C)CO)C(=O)c2c(c3ccccc3n2C)-c2ccccc2CO[C@H]1CN(C)Cc1cccc(O)c1 | inactive
CC(C)NC(=O)N(C)C[C@@H]1Oc2ccc(NS(=O)(=O)c3ccccc3)cc2C(=O)N([C@@H](C)CO)C[C@H]1C | inactive
C[C@H](CO)N1C[C@H](C)[C@H](CN(C)C(=O)Nc2ccccc2)Oc2ccc(NC(=O)CCN3CCOCC3)cc2CC1=O | inactive
C[C@H](CO)N1C[C@H](C)[C@@H](CN(C)Cc2ccc(C(F)(F)F)cc2)Oc2ccc(NC(=O)CCCCCC(=O)Nc3ccccc3N)cc2CC1=O | inactive
C[C@@H]1CCCCO[C@H](CN(C)Cc2ccc(Cl)c(Cl)c2)[C@@H](C)CN([C@@H](C)CO)C(=O)c2cc(NC(=O)Nc3ccc(C(F)(F)F)cc3)ccc2O1 | active
C[C@H]1CCCCO[C@H](CN(C)Cc2ccccc2)[C@@H](C)CN([C@@H](C)CO)C(=O)c2cc(NS(=O)(=O)c3ccc(Cl)cc3)ccc2O1 | inactive
C[C@@H]1CN([C@@H](C)CO)C(=O)c2cc(NC(=O)Nc3ccc4c(c3)OCO4)ccc2O[C@@H](C)CCCCO[C@H]1CN(C)Cc1ccncc1 | inactive
Nc1ccc(C(=O)O)c(O)c1 | inactive
C[C@@H]1CCCCO[C@@H](CN(C)C(=O)Nc2ccc3c(c2)OCO3)[C@H](C)CN([C@H](C)CO)C(=O)c2cc(NC(=O)NC3CCCCC3)ccc2O1 | inactive
O=C(Nc1ccc(-c2nc3ccc(NC(=O)c4ccccc4[N+](=O)[O-])cc3[nH]2)cc1)c1ccccc1[N+](=O)[O-] | active
CC(C)NC(=O)N(C)C[C@@H]1OCCCC[C@@H](C)Oc2ccc(NC(=O)Nc3ccccc3)cc2C(=O)N([C@H](C)CO)C[C@@H]1C | inactive
COCc1cn(CC[C@@H]2CC[C@H](NC(=O)CCN3CCCCC3)[C@@H](CO)O2)nn1 | inactive
